# Assay results reported in PubChem BioAssay AID624202 (National Center for Advancing Translational Sciences (NCATS), 2012).
# Screen size: about 380,000 compounds; about 4,000 (1.1%) were called active. Inconclusive results (about 3%) are left out. Calls follow the shape of the dose curve; as a rule, active = well fitted activation curve with a large enough effect; inconclusive = small, poorly fitted or top-dose-only effect; inactive = no such curve, though single readings can be large or run the other way. This excerpt belongs to a sample that is enriched for actives.
# Test: qHTS Assay to Identify Small Molecule Activators of BRCA1 Expression; also: nearly all actives have a fitted effect of over 80% in size
# Conditions: MCF7-BRCA1-FFLuc reporter, luminescence, 48 h; series mostly up to 46.1 µM; activation: at the top concentration
# Procedure, shortened: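 Using MCF7 cells harboring a BRCA1 firefly luciferase reporter, plated 2 h before compound pinning, the screen measured luminescence after 48 h incubation. Responses were normalized to DMSO and 10 microM genistein, then fitted for concentration-effect.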
# Potency is read from the fitted curve at half-maximal effect.
Structure (SMILES),activation,Potency
Cc1cc(OC(C)C(=O)Nc2sc3c(c2C(N)=O)CCCC3)ccc1Cl (stereo not given),9.91% (inactive),
Cc1cccc(NC(=O)Cc2ccc(Br)cc2)n1,,8.91 µM (active)
COc1ccc(/C=C/c2nnc(NC(=O)C(C)C)s2)cc1,,3.98 µM (active)
CCc1ccccc1NC(=O)Cn1c(=O)n(-c2cccc(C)c2)c(=O)c2c1c1cc(OC)ccc1n2C,-19% (inactive),
COc1ccc(CCNC(=O)CCc2c(C)nc3c(c(C)nn3-c3ccc(C)c(C)c3)c2C)c(OC)c1OC,5.62% (inactive),
O=C(c1ccc2c(=O)n(Cc3ccco3)c(=S)[nH]c2c1)N1CCCC1,-11.9% (inactive),
CSc1nc2ccc(NC(=O)c3c(F)cccc3F)cc2s1,,5.62 µM (active)
CCN1CCN(c2ccc(/C=C/c3ccnc4ccccc34)cc2)CC1,3.84% (inactive),
Cc1ccc(NC(=O)Nc2ccccc2)c(Br)c1,,1.58 µM (active)
CC(C)(C)c1ccc(OC2=CS(=O)(=O)c3ccccc32)cc1,,12.6 µM (active)
Cc1sc2ncnc(N3CCC(C(=O)Nc4nc5ccc(Cl)cc5s4)CC3)c2c1C,-10.5% (inactive),
CCC(=O)N1CCc2cc(Br)cc(S(=O)(=O)NCc3ccc(Cl)cc3)c21,-18.8% (inactive),
Cc1ccccc1-n1c(=O)c2ccccc2n(Cc2ccc(F)cc2)c1=O,1.73% (inactive),
Cc1oc2c(c1C(=O)Nc1ccc(F)c(F)c1)C1=NCCN1C=N2,-27.6% (inactive),
O=C(c1ccc2c(c1)N(Cc1ccc(Cl)cc1)C(=O)c1ccccc1S2(=O)=O)N1CCCCC1,7.95% (inactive),
COCCN(C(=O)c1ccco1)c1nnc(-c2ccc(OC)cc2)s1,,7.08 µM (active)
O=C(CC(c1cccs1)N1Cc2ccccc2C1=O)Nc1ccc(F)cc1F (stereo not given),-10.8% (inactive),
COc1ccc2c(c1)c(N1CCCC1=O)c(C(=O)Nc1ccc(OC)c(Cl)c1)n2C,-41.1% (inactive),
CCOc1n[nH]c(-c2ccccc2)n1,7.24% (inactive),
COc1cccc(C(=O)Nc2ccc3nc4n(c(=O)c3c2)CCCCC4)c1,,4.47 µM (active)
Cc1cc(/C=C2/SC(=O)N(CC(=O)N3CCCC3)C2=O)ccc1N1CCOCC1,24.6% (inactive),
CN1C(=O)/C(=C/C=C2\SCCN2C)OC1=S,,5.62 µM (active)
O=C(O)C1=C/C(=C/C=[N+]2c3cc(O)c(O[C@H]4OC(CO)[C@@H](O)[C@@H](O)[C@@H]4O)cc3C[C@@H]2C(=O)[O-])C[C@H](C(=O)O)N1 (stereo not given in full),7.03% (inactive),
CCS(=O)(=O)Nc1cccc(-c2cc(-c3ccccc3)c3cc(C)ccc3n2)c1,-71.4% (inactive),

Structure (SMILES),activation,Potency
Cc1c2cnn(-c3ccccc3)c(=O)c2c(C)n1C(C)C(=O)Nc1ccc(Br)cc1F (stereo not given),-24.2% (inactive),
CCOC(=O)Cn1c(=O)n(-c2ccccc2OC)c2nc(-c3cccc(F)c3)nc(C(N)=O)c21,-41.4% (inactive),
O=C(CSc1n[nH]c(-c2cccs2)n1)N1CCCCC1,55.6% (inactive),
Cc1ccc(C)c(N2CCN(C(=O)CCc3nc(-c4cccc(C(F)(F)F)c4)no3)CC2)c1,49.1% (inactive),
CCc1ccc(CNC(=O)c2cc3c(=O)n(CC)c4ccccc4c3s2)cc1,-26.6% (inactive),
COc1ccc(Cc2nc3ccc(C(=O)NCC4CCOCC4)cc3o2)cc1OC,-5.09% (inactive),
O=C(Nc1ccccc1C(=O)N1CCCCC1)c1ccco1,6.82% (inactive),
O=C(Nc1ccccc1)c1ccccc1OCc1ccccc1,0% (inactive),
Cc1ccc(NC(=O)N2CCC(O)(c3cccnc3)CC2)cc1,18% (inactive),
O=C(Nc1ccc2nc(SCCOc3ccccc3)sc2c1)c1ccco1,0% (inactive),
CCCN(CCC)C(=O)Cn1c(=O)n(-c2ccc(Cl)cc2)c(=O)c2c3c(sc21)CCCCC3,0.395% (inactive),
COc1cc(OC)c(C(=O)Nc2ccc(N(C)C)cc2)cc1OC,,8.91 µM (active)
O=C(N/N=C/c1cccc([N+](=O)[O-])c1)C1CC(=O)N(c2ccc(Br)cc2)C1 (stereo not given),-32.2% (inactive),
COc1ccc(COC(=O)c2n[nH]c3ccccc23)cc1F,,14.1 µM (active)
Cc1ccc(NC(=S)NC(NC(=O)Cc2cccc3ccccc23)C(Cl)(Cl)Cl)cc1 (stereo not given),-17% (inactive),
COc1cc(-c2nnn(CC(=O)NCc3ccccc3)n2)cc(OC)c1OC,-8.64% (inactive),
OC(COc1ccc2ccccc2c1)CN1CCOCC1 (stereo not given),,11.2 µM (active)
Cc1ccc(-n2c(=O)c3cccnc3n2CC(=O)NCc2ccc(F)cc2)cc1C,-30.2% (inactive),
Cc1cc(C)nc(NC(=O)Nc2ccccc2C(F)(F)F)n1,-53% (inactive),
O=C(Nc1ccc2nc(SCCOc3ccccc3Cl)sc2c1)c1ccco1,3.88% (inactive),
CCOC(=O)CNc1nc(Cl)nc(Nc2ccc(OC)cc2OC)n1,-30.3% (inactive),
CCOc1ccc(C(O)Cn2c(=N)n(CCN3CCCCC3)c3ccccc32)cc1 (stereo not given),-32.1% (inactive),
Cc1noc(C)c1CSCC(=O)Nc1nc2ccc(Oc3ccccc3)cc2s1,-16.1% (inactive),
COc1ccccc1CNCc1ccc(C(=O)O)s1,-0.687% (inactive),

Structure (SMILES),activation,Potency
CC(C)CC(CC(C)C)=NNC(=O)c1ccc(CSc2nncn2C)cc1,3.02% (inactive),
CSc1ccccc1NC(=O)c1cc(C2CC2)on1,32.2% (inactive),
CCOc1ccc(OCC)c(NC(=O)c2c(C)nn(-c3ccccc3)c2-n2cccc2)c1,65.8% (inactive),
CC(=O)c1ccc(NC(=O)c2nc(-c3ccc(C)cc3)n3c2CCCCC3)cc1,-35.8% (inactive),
CC(C)(C)C(=O)c1cnc(Nc2ccccc2)s1,,4.47 µM (active)
NS(=O)(=O)c1ccc(Nc2nc(-c3ccccc3)cs2)cc1,,7.08 µM (active)
Oc1ccc(-c2cccc(-c3ccc(O)cc3)c2)cc1,,10 µM (active)
CN(C)c1ccc(N/C=C/C(=O)C(F)(F)F)cc1,17.9% (inactive),
Cc1cc(Nc2cccc(C(F)(F)F)c2)nc2ccc(NC(=O)c3ccc(=O)[nH]c3)cc12,-55.5% (inactive),
O=C(NCCC1=CCCCC1)c1ccc(-n2cncn2)cc1,,3.16 µM (active)
O=C(Nc1ccc(CSc2ccccc2)cc1)c1ccc(CN2CCOCC2)cc1,-37.6% (inactive),
Cc1ccc(C(=O)OC(C)CN2CCOCC2)cc1 (stereo not given),34.5% (inactive),
S=c1[nH]nc(Nc2ccccc2)s1,29.3% (inactive),
Cc1ccc(NC(=O)c2cc3ccccc3o2)cc1,,12.6 µM (active)
CN(C)S(=O)(=O)c1cc(C(=O)Nc2ccn(C)n2)c(Cl)cc1Cl,-1.4% (inactive),
CC(C)CNC(=S)NNC(=O)c1nn(C)cc1Cl,7.17% (inactive),
Cc1ccc(Cc2nc(-c3cccc(C)c3)no2)cc1,,7.94 µM (active)
COc1ccc2oc(-c3ccc(C)c(NC(=O)c4sc5ccccc5c4Cl)c3)nc2c1,-5.08% (inactive),
CC(=O)Cn1ncc(N2CCOCC2)c(Br)c1=O,0.15% (inactive),
O=C(NCCOc1ccccc1Cl)C(=O)Nc1ccccc1,-41.6% (inactive),
COC(=O)c1ccc(Cn2c(SCC(=O)N(C)c3ccccc3)nc3ccccc32)cc1,-0.941% (inactive),
CCCc1ccc(OCc2ccc(C(=O)N/N=C/c3cccc([N+](=O)[O-])c3)o2)c(OC)c1,-53.3% (inactive),
